# High-throughput results deposited in PubChem BioAssay by National Center for Advancing Translational Sciences (NCATS).
# FEN1 inh = blocks human flap endonuclease 1; P39748; Recombinant FEN1 flap cleavage, fluorescence, 15 min; Potency, µM (highest dose often 114 µM), actives largely listed as inhibitors; actives 0.35% (n = 390,000); AID 588795; note: nearly all actives have a fitted effect of over 65% in size
#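 Reaction started by adding substrate (50 nM final) to 10 nM enzyme after 15 min room-temperature compound preincubation. Reads at 0 and 15 min, with data normalized and fitted to a four-parameter Hill equation.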
# Pol eta inh = DNA polymerase eta (human) inhibition; Q9Y253; actives 1.2% (n = 390,000); recombinant Pol eta, fluorescent DNA replication assay; AID 588591; Potency, µM (titrated, usually from 114 µM), most hits filed as inhibitors
#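 Fluorescent replication assay: 50 nM final substrate added after a 15 min room-temperature compound preincubation with 10 nM enzyme. Signal taken at 0 min and again at 10 min.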
# POLI inh = blocks human DNA polymerase iota activity. Potency, µM (doses to about 115 µM), usual class: inhibitors. Pol iota fluorescent replication assay, 10 min. AID 588590. actives 1% (n = 390,000). Q9UNA4
# Target sequence (Q9UNA4 whole entry, looked up): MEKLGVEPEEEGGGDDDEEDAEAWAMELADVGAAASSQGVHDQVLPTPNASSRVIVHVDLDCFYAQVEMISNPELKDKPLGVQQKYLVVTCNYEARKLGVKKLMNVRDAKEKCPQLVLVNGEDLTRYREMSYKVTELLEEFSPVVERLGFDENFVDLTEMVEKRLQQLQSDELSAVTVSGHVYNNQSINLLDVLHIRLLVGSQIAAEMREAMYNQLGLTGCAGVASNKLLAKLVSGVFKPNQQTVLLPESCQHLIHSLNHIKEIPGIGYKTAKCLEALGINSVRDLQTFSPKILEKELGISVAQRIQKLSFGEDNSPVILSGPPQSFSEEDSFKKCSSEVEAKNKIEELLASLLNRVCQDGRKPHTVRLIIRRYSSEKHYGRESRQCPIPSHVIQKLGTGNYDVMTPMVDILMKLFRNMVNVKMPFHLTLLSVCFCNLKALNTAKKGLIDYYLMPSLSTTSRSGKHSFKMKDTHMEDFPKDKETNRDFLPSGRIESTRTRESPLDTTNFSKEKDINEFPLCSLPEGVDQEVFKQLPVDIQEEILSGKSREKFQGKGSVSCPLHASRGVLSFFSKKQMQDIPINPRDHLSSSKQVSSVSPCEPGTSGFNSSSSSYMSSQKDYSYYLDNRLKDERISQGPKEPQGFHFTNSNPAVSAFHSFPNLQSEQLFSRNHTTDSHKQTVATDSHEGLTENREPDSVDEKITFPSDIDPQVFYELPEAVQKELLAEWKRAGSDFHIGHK
#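 Fluorescent replication assay read twice, at 0 min and 10 min after adding 50 nM (final) substrate. Enzyme (10 nM) and compounds were first incubated 15 min at room temperature; enzyme-free buffer wells were negative controls.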
# WRN inhibitor = WRN helicase (human) inhibition | actives 0.46% (n = 360,000) | Q14191 | Potency, µM (titrated, usually from 114 µM), actives largely listed as inhibitors | WRN helicase unwinding, fluorescent forked duplex, kinetic; note: nearly all actives have a fitted effect of over 55% in size
#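 Fluorescence dequenching readout, ex 525 nm/em 598 nm, kinetic mode: forked duplex DNA (100 nM final) with adjacent fluorophore and quencher unwound by WRN (20 nM final) with 2 mM ATP. Compound preincubation 15 min, room temperature.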
# POLB inh = DNA polymerase beta (human) inhibition; Pol beta primer extension/strand displacement, fluorescence kinetic; Potency, µM (top dose mostly 114 µM), usual class: inhibitors; AID 485314; P06746; actives 1.3% (n = 340,000)
#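 Pol beta (10 nM) was preincubated with compound for 15 min at room temperature. The reaction was then started with 50 nM substrate and read immediately and after a further 10 min at room temperature.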
# POLK inh = DNA polymerase kappa (human) inhibition. Q9UBT6. AID 588579. Potency, µM (highest dose often 107 µM), most hits filed as inhibitors. actives 0.53% (n = 400,000). purified Pol kappa, fluorescent DNA synthesis assay, 10 min
#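 Inhibition of 10 nM Pol kappa is measured by a fluorescent read-out at 0 and 10 min following addition of 50 nM substrate (final), with a 15-min room-temperature compound preincubation.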
# Hits are given with their value; . = inactive; ? = inconclusive; / = not tested or not shown; ! = a repeat was not active; [ ] = remark or other dose. Sampled rows, rich in hits. Any-hit rate of the full collection: about 2.4%. Calls come from the whole dose curve; as a rule, active = well fitted curve in the direction sought with a large enough effect; inconclusive = small, poorly fitted or top-dose-only effect, or another doubt; inactive = no such curve, though single readings can be large; an effect the other way counts as inactive or inconclusive.
SMILES,FEN1 inh,Pol eta inh,POLI inh,WRN inhibitor,POLB inh,POLK inh
O=C1/C(=C\c2ccco2)SC(=S)N1c1ccccc1,.,?,?,.,28µM,.
C=C(CC[C@]12OC(C(=O)O)C(O)(C(=O)O)C(C(=O)O)(O1)C(OC(=O)/C=C/[C@@H](C)C[C@@H](C)CC)C2O)[C@@H](OC(C)=O)[C@H](C)Cc1ccccc1 (some centres not stated),.,/,?,/,/,79.4µM
COc1ccccc1N1CCN(c2ncnc3c2cnn3C)CC1,.,.,.,/,.,.
O=[N+]([O-])c1ccc(S(=O)Cc2ccccc2)c([N+](=O)[O-])c1 (configuration not stated),?,.,?,10µM,/,.
Cc1ccc(NC(=O)Cn2cnc3c(oc4ccccc43)c2=O)cc1Cl,.,.,.,/,.,.
O=C(O)c1ccc2oc(=O)c(S(=O)(=O)c3ccc(F)cc3)cc2c1,.,.,.,.,.,.
O=C(NCc1cccs1)C1CC(c2ccc(Cl)cc2)=NO1 (configuration not stated),.,.,.,.,.,.
O=c1cc(-c2ccccc2Cl)oc2c([N+](=O)[O-])ccc(O)c12,/,/,/,/,/,.
COc1ccccc1N(/N=C1\Sc2ccccc2C1=O)C(C)=O,.,89µM,?,.[11.6 µM],.,.
CCCCOc1cc(NCc2ccccc2)c2ncn(C(C)C)c2c1,.,.,?,.,/,.
O=c1cc(-c2ccccc2O)oc2c(O)c(O)ccc12,/,/,/,/,/,0.891µM
Cc1ccccc1-c1ccc2ncnc(NCc3cccs3)c2c1,/,/,/,/,/,22µM
O=C(COc1ccccc1[N+](=O)[O-])OCC(=O)c1ccc(Br)s1,.,79µM,.,.[11.6 µM],/,.
CC1CC2=C(NC(=S)NC2c2ccc(F)cc2)/C(=C/c2ccc(F)cc2)C1 (configuration not stated),.,.,79.4µM,.[11.6 µM],.,.
O=C(COC(=O)C1=COCCO1)NCc1ccc(Cl)cc1Cl,/,.,/,.,/,/
Cc1ccc(-c2ccc(/C=N/NC(=S)Nc3ccccc3)o2)cc1[N+](=O)[O-],.,.,.,.,.,.
Cc1noc(NS(=O)(=O)c2ccc(NC(=O)c3ccc(N4C(=O)c5ccccc5C4=O)cc3)cc2)c1C,.,79µM,?,?,35µM,?
O=[N+]([O-])c1ccc(NCCc2ccccc2)c(Br)c1,.,.,.,.,79.4µM,.
Cc1ccc2nc(SCC(=O)NCc3ccco3)c(C#N)cc2c1,.,?,.,.,?,.
Cc1c(CCO)c(=O)n2n1CCCC2,.,.,.,.,/,.
COCc1cc(C)nc(N/N=C/c2ccc(-c3ccc(C(=O)O)c(Cl)c3)o2)c1C#N,/,/,/,/,22.4µM,/
CC(C)CCOc1ccc(C2N=C(N)Nc3nc4ccccc4n32)cc1 (configuration not stated),.,.,.,/,.,.
CC(C)Oc1ccc(CN2CCC2(C)C(=O)NCc2cccc3ccccc23)cc1 (configuration not stated),/,/,/,.,/,/
C[C@H]1CN([C@@H](C)CO)S(=O)(=O)c2ccc(-c3ccncc3)cc2O[C@H]1CN(C)C(=O)c1cccc(F)c1,/,.,/,.,/,/
COc1cc(/C=C2/C(=N)N3N=C(CC(=O)N4CCOCC4)SC3=NC2=O)ccc1OC(C)c1ccccc1 (configuration not stated),.,?,?,.,.,.
SMILES,FEN1 inh,Pol eta inh,POLI inh,WRN inhibitor,POLB inh,POLK inh
COc1ccc2nc(/C(C#N)=C\c3ccc(C(=O)O)cc3)[nH]c2c1,.,22.4µM,.,?,.,.
COc1ccc(NC(=O)c2c(-c3ccccc3)c(-c3ccccc3)nn(C)c2=O)c(OC)c1,.,.,.,/,.,.
O=c1[nH]c2cnccc2n1-c1ccccc1,.,.,.,.,.,.
COc1cc(C)cc2oc(=O)c(CC(=O)NCCc3ccc(Cl)cc3)c(C)c12,.,.,.,/,.,.
CCN(CC)c1cc(C)c2cc(NC(=O)c3ccc(OC)c(OC)c3)ccc2n1,.,.,?,/,13µM,?
CNC(=O)C[C@H]1C(=O)N(c2ccccc2)C[C@@H]1CSC,/,.,/,.,/,/
COc1cccc(CNC(=O)c2sc3nc[nH]c(=O)c3c2C)c1,.,.,.,/,.,.
O=C(NCCN1CCN(c2ccccc2)CC1)C1(S(=O)(=O)c2ccc(Cl)cc2)CC1,.,.,.,.,.,.
Cc1ccc(/C=C2\S/C(=N/S(=O)(=O)c3cccs3)NC2=O)cc1,?,25µM,40µM,50µM,.,.
Cc1ccc2cc3cc(C(=O)NCc4ccco4)oc3nc2c1,.,?,?,?,79µM,?
Cc1c(C(=O)O)sc2nc(/C=C/c3cccc(F)c3)[nH]c(=O)c12,?,79µM,.,.[11.6 µM],45µM,.
CCCCNC(=O)COC(=O)c1cc(C)nc2ccccc12,.,.,.,.,.,.
CC[C@H](C)/C=C/C1=CC2=C(Cl)C(=O)[C@@]3(C)OC(=O)C(C(=O)[C@H](C)[C@@H](C)O)=C3C2=CO1,?,18µM,?,?,/,?
CCOC(=O)c1c(N)n(-c2ccc(N)cc2)c2nc3ccccc3nc12,.,.,79µM,.,?,.
O=C(CSc1nc(=O)n2cc(Cl)ccc2n1)Nc1cccc2ccccc12,.,?,?,.,/,.
NC(=N\N=Cc1ccco1)/C(N)=N/N=Cc1ccco1,.,44.7µM,?,.,/,.
COc1ccc(OC)c(N=Nc2c(O)c3ccccc3[nH]c2=O)c1,?,39.8µM,?,.[11.6 µM],/,.
CN(C)c1ccc(/C=C/c2ccnc3ccccc23)cc1N,.,/,79µM,/,/,.
COc1cc(C2C(C#N)=C(N)Oc3cc(O)ccc32)cc2c1OCO2 (configuration not stated),.,.,.,.,.,.
CCOC(=O)C1=C(C)Nc2ccccc2N/C1=N\S(=O)(=O)c1cc(C(=O)O)ccc1Cl,.,35µM,?,.[11.6 µM],/,.
COc1cc(CC(=O)Nc2c(-c3ccccc3)[nH][nH]c2=O)cc(OC)c1,/,/,/,.,/,/
CN(C)S(=O)(=O)c1cccc(NC(=O)c2ccccc2SCC(=O)N2CCCC2)c1,/,.,/,.,/,/
O=C(O)C[C@@H]1C(=O)O[C@@H]2C(COC(=O)c3cc(O)c(O)c(O)c3)O[C@@H](OC(=O)c3cc(O)c(O)c(O)c3)[C@@H](OC(=O)c3cc(O)c(O)c4c3[C@H]1[C@H](O)C(=O)O4)[C@H]2OC(=O)c1cc(O)c(O)c(O)c1 (some centres not stated),/,/,/,/,0.178µM,/
O=c1cc(-c2ccc(O)cc2)oc2c(-c3c(O)cc(O)c4c(=O)cc(-c5ccc(O)cc5)oc34)c(O)cc(O)c12,?,25µM,?,.,/,?
Cc1c(NS(=O)(=O)c2cc(C(=O)NCCN(C)C)ccc2Cl)c(=O)n(-c2ccccc2)n1C,.,.,?,.,45µM,?
O=C(N/N=C/c1ccc(Sc2ccccn2)o1)c1cc2ccccc2cc1O,50.1µM,17.8µM,20µM,?,17.8µM,28.2µM
CC(=O)CS(=O)(=O)c1ccc(Oc2ccc(S(=O)(=O)CC(C)=O)cc2)cc1,.,?,?,.,31.6µM,?
O=C(c1ccc(COc2ccc(F)cc2)o1)n1cc(Br)cn1,.,79µM,?,?,22µM,.
